Shown are actives, neighbours in structure and some others; about 13% of the full set was active somewhere.
ALDH1A1 block: qHTS Assay for Inhibitors of Aldehyde Dehydrogenase 1 (ALDH1A1). Potency, µM (highest dose often 75.3 µM), for the others: at the highest dose activity, negative = inhibition, most hits filed as inhibitors. AID 1030, 2008. Aldehyde dehydrogenase 1A1 (Homo sapiens), P00352. 220,000 compounds, 7.3% hits. Purified ALDH1A1, NADH fluorescence, propionaldehyde substrate; active = well fitted inhibition curve with a large enough effect, not every such curve was filed as active; inconclusive = small, poorly fitted or top-dose-only effect, or another doubt; inactive = no such curve, though single readings can be large or run the other way;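 also: potency is read from the fitted curve at half-maximal effect; plate controls were no enzyme wells and a reference inhibitor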
Target sequence (P00352 whole entry, looked up): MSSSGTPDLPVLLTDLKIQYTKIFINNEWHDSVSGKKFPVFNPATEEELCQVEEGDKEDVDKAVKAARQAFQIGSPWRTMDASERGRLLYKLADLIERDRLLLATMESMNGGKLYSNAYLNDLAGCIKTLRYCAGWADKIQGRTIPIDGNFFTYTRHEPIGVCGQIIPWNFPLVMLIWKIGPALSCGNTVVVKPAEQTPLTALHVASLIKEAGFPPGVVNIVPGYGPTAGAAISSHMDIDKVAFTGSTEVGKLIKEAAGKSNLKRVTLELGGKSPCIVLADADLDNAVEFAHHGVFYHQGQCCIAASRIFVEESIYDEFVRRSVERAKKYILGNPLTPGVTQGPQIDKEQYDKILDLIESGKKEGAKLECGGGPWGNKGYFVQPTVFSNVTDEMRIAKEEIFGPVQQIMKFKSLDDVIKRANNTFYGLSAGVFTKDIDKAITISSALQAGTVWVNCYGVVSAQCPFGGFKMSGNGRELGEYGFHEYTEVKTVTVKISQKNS
miR-21 act: qHTS Assay for Modulators of miRNAs and/orActivators of miR-21; HeLa miR-21 FLuc reporter, luciferase, 48 h; Potency, µM (highest dose often 38.3 µM), without a hit: at the top dose activity change, positive = activation, hits mostly activators; 340,000 tested, under 10 active; AID 2288, 2010;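 also: % of control where 0% means no effect; miR-21 action dims this reporter so a rising signal means less miR-21 action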
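Compounds were titrated across several concentrations (up to approximately 40 uM) and incubated 48 hours with HeLa miR-21-FLuc reporter cells (miR-21 target sequence downstream of FLuc, endogenous miR-21). Readout was firefly luciferase luminescence after lytic detection reagent.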
Lamin A splicing: qHTS Assay for Modulators of Lamin A Splicing | AID 1487, 2009 | HeLa LMNA splicing GFP/RFP minigene ratio, 48 h | 200,000 compounds, 0.01% hits | Potency, µM (series often up to 46.1 µM), inactives show top-dose ratio change, negative = inhibition, actives largely listed as inhibitors; active = well fitted inhibition curve with a large enough effect in the signal ratio, with a control signal flat, not every such curve was filed as active; inconclusive = small, poorly fitted or top-dose-only effect, or effect the other way, or a change in a side signal; the % refers to the signal ratio; also: potency is read from the fitted curve at half-maximal effect; % is scaled to controls: 0 for no effect and ±100 for the full control effect
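S3 HeLa stable clones carrying a lamin A-EGFP splicing minigene plus DsRed2 were seeded at 600 cells/well in Opti-MEM with 2% FBS, pin-dosed and incubated 48 h at 37°C. Acumen cytometry (488 nm) gave the GFP/RFP total-intensity ratio.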
Sfp PPTase inh: qHTS Assay for Inhibitors of Bacillus subtilis Sfp phosphopantetheinyl transferase (PPTase); 4'-phosphopantetheinyl transferase ffp (Bacillus subtilis), Q9F4F7; Biochemical Sfp PPTase activity, qHTS; Potency, µM, without a hit: largest response in the series, negative = inhibition, usual class: inhibitors; 310,000 compounds, 3.5% hits; AID 1490, 2009;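 also: the enzyme is Sfp with the accession as filed and its product quenches rhodamine fluorescence; potency is read from the fitted curve at half-maximal effect; 0% = enzyme reaction without inhibitor and -100% = no enzyme wells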
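With Hepes-Na pH 7.6 buffer containing 10 mM MgCl2, Sfp (15 nM) modified BHQ-2-YbbR (12.5 uM) using rhodamine-CoA (5 uM). Two reads 30 minutes apart at 525/598 nm yielded each well's rate.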
KDM4E inh: qHTS Assay for Inhibitors of Human Jumonji Domain Containing 2E (JMJD2E). Lysine-specific demethylase 4E (Homo sapiens), B2RXH2. JMJD2E catalytic domain, FDH-coupled NADH fluorescence (FDH is formaldehyde dehydrogenase). Potency, µM (top dose mostly 57.1 µM), for the others: at the highest dose activity change, negative = inhibition, hits mostly inhibitors. 230,000 compounds, 1.6% hits; active = well fitted inhibition curve with a large enough effect, not every such curve was filed as active; inconclusive = small, poorly fitted or top-dose-only effect, or another doubt; inactive = no such curve, though single readings can be large or run the other way;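 also: potency is read from the fitted curve at half-maximal effect; 0% = wells with enzyme and -100% = buffer wells without enzyme; nearly all actives have a fitted effect of over 50% in size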
G9a inh: qHTS Assay for Inhibitors of Histone Lysine Methyltransferase G9a; Histone-lysine N-methyltransferase EHMT2 (Homo sapiens), Q96KQ7; Potency, µM (titrated, usually from 102 µM), inactives show at the highest dose activity, negative = inhibition, most hits filed as inhibitors; G9a H3K9 monomethylation, AlphaScreen, 2 h; 350,000 compounds, 8.8% hits; also: potency is read from the fitted curve at half-maximal effect; % is scaled to controls: 0 for no effect and ±100 for the full control effect; nearly all actives have a fitted effect of over 75% in size
Target sequence (Q96KQ7 913-1193 limits assumed): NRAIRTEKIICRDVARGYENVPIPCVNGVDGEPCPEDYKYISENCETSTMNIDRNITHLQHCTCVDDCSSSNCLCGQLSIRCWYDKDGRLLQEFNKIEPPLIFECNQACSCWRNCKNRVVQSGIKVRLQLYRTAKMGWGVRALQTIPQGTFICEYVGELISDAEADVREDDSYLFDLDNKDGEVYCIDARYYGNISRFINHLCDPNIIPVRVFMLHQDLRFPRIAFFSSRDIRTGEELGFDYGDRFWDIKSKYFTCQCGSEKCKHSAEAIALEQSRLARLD
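Methyltransferase reactions run at room temperature for 2 h (20 nM enzyme, 500 nM biotin-H3K9 peptide, 20 uM SAM) after a 15 min compound preincubation; product detected by AlphaScreen beads and anti-H3K9me1 antibody.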
* marks the source's active call; other numbers are inactive results; ? = inconclusive; . = no result given; [ ] = dose if it differs, or a comment. Unless noted, calls follow the shape of the dose curve; as a rule, active = well fitted curve in the direction sought with a large enough effect; inconclusive = small, poorly fitted or top-dose-only effect, or another doubt; inactive = no such curve, though single readings can be large; an effect the other way counts as inactive or inconclusive.

SMILES | ALDH1A1 block | miR-21 act | Lamin A splicing | Sfp PPTase inh | KDM4E inh | G9a inh
Cc1cc(C)cc(NC(=O)Cn2c(=O)n(CCC(C)C)c(=O)c3cccnc32)c1 | . | 1% | . | . | . | -3%[59 µM]
Cc1ccc(C(=O)COC(=O)C(CC(C)C)NC(=O)C2CCC(C)CC2)cc1 (stereo unspecified) | . | -2% | . | . | . | -23%[59 µM]
O=C(O)c1ccc(/C=N/n2cc(-c3ccccc3)[nH]c2=S)cc1 | . | 0% | . | 18µM* | ? | .
CCOc1cc(CNc2ccc3c(c2)OCCO3)cc(Br)c1OCC(N)=O | 6% | 16% | -2% | 1% | 11% | 13µM*
Cn1cccc1C(C#N)c1cccc(F)c1C#N (stereo unspecified) | 25µM* | -1% | -27%[46 µM] | -2% | -8% | ?
CCOc1ccc(C2C(=O)N(C3CCCCCC3)CC(=O)N2CCc2ccc(Cl)cc2)cc1OC (stereo unspecified) | . | 25% | ? | . | . | -29%[59 µM]
O=C(NC(N1CCCCCC1)C(Cl)(Cl)Cl)c1ccccc1Cl (stereo unspecified) | 11µM* | -8% | -7% | 2% | -2% | ?
CCC(Sc1ccc2nnc(-c3ccc(OC)c(OC)c3)n2n1)C(=O)O (stereo unspecified) | ? | -4% | 4% | -17% | ? | 7.9µM*
CCN1C(=O)/C(=C/C=C2/Sc3ccccc3N2CCO)SC1=S | ? | -7% | . | ? | -5% | 45µM*
Cc1cc(C(=O)Nc2ccc3ccccc3c2)c(C)o1 | . | -29% | . | 19% | . | 4%
Cc1cc(/C=N/n2cnnc2)c(C)n1-c1cccc(Cl)c1 | ? | -15% | ? | 1% | -3% | 6%[12.7 µM]
Cn1nnc(NC(=S)NC(=O)c2cc3ccccc3o2)n1 | . | -22% | . | 50µM* | -11% | ?
CN(C)c1ccc(/C=N/N=C2/NC(=O)/C(=C/c3ccc([N+](=O)[O-])cc3)S2)cc1 | 25µM* | 3% | ? | -17% | -6% | .
COc1ccc([N+](=O)[O-])cc1/C=N/NC(=O)Cc1ccccc1 | ? | -2% | . | 11% | -12% | 20%
COC(=O)[C@@]1(Cc2ccc(F)cc2)[C@H]2c3cc(C(=O)N4CCCC4)n(CCc4ccc(O)c(O)c4)c3C[C@H]2CN1C(=O)c1ccccc1 | 2% | 4% | ? | -22% | 8% | 7.1µM*
COCCn1cnc2c1-c1ccc(OC)c(c1)OC/C=C\COc1cccc-2c1 | . | . | . | -25% | . | .
COC(=O)c1ccc(CN(C)S(=O)(=O)c2cccs2)cc1 | . | -26% | . | 5% | . | 8%
O=c1[nH]c2cc3c(cc2cc1CN(Cc1ccccc1)Cc1nnnn1Cc1ccco1)OCCO3 | ? | -50% | ? | 11µM* | ? | 25µM*
O=C(Nc1ccccc1)Nc1cccc2ccccc12 | 4% | -24% | . | -9% | ? | .
CCS(=O)(=O)NCC(c1ccco1)N1CCN(c2ccc(OC)cc2)CC1 (stereo unspecified) | . | -2% | ? | . | . | 47%[59 µM]
CC1CCC2C(=O)N3C(CCC(C)C3c3ccc(-c4ccco4)cc3)C(=O)N2C1c1ccc(-c2ccco2)cc1 (stereo unspecified) | 3.2µM* | . | . | ? | . | .
CS(=O)(=O)n1nc(OC(=O)c2cc(Br)ccc2Cl)cc1N | -4% | 1% | -17%[46 µM] | ? | 7% | 32µM*
CCOC(=O)c1cc(C#N)c(N2CCN(C(=O)c3cccc(C(F)(F)F)c3)CC2)nc1C(F)(F)F | ? | 23% | . | 16% | ? | 29%
C=CCn1cc(/C=N/Nc2nc3ccccc3[nH]2)c2ccccc21 | -16% | 21% | ? | 16µM* | ? | 50µM*
N#CCCN(C(=O)COC(=O)CCc1nc2ccccc2c(=O)[nH]1)c1ccc(F)cc1 | . | . | . | . | . | -9%[59 µM]
SMILES | ALDH1A1 block | miR-21 act | Lamin A splicing | Sfp PPTase inh | KDM4E inh | G9a inh
CCC1CCCCN1S(=O)(=O)c1ccc(-n2cnnn2)c(C)c1 (stereo unspecified) | . | 8% | . | 3% | . | -9%
CC1(C)CC(=O)C2=C(C1)N(Cc1ccco1)C(=O)C2(NC(=O)c1cccnc1)C(F)(F)F (stereo unspecified) | ? | -3% | -1% | 22µM* | 2% | ?
CCN1CCN(c2cc(C)c3cc(NC(=S)N4CCN(c5ccccc5)CC4)ccc3n2)CC1 | ? | 3% | . | 14% | ? | -41%[59 µM]
COc1ccc(CC(=O)NNC(=S)Nc2ccc(Br)cc2)cc1 | 18µM* | -2% | 5% | 10% | -1% | ?
CCN1C(=O)NC(c2ccccc2)C1=O (stereo unspecified) | . | . | . | . | . | -46%[59 µM]
Cc1ccccc1CSCC(=O)c1c(N)n(C)c(=O)n(C)c1=O | -6% | -31% | 0% | 16% | 6% | 13%[12.7 µM]
Cc1cccc(N2C(=O)C(CC(=O)Nc3ccccc3)N(C3CCCCC3)C2=O)c1 (stereo unspecified) | . | -1% | . | . | . | -4%[59 µM]
Cn1cnnc1SCC(=O)c1cc2ccccc2o1 | ? | -5% | ? | -6% | 4% | ?
CCc1ccc(-c2[nH]c3c(c2-c2c(-n4cccc4)n(C)c(=O)n(C)c2=O)c(=O)n(C)c(=O)n3C)cc1 | . | 0% | -9%[46 µM] | . | . | -10%[59 µM]
O=C(COc1ccc(S(=O)(=O)NCc2ccccc2)cc1Cl)NCc1ccccn1 | . | -1% | . | ? | . | 45µM*
O=C(N/N=C/c1ccc(OCC(=O)N2CCCCC2)cc1)c1ccccc1 | 18µM* | -12% | 1% | 21% | -8% | ?
O=C(NC1CCCC1)C(c1ccc(F)cc1)N(Cc1ccc(F)cc1)C(=O)CCl (stereo unspecified) | -2% | -2% | -8% | 6% | -12% | 45µM*
Cc1ccc(NC(=S)N2CC(C)OC(C)C2)cc1C (stereo unspecified) | . | -10% | . | 14% | . | ?
CC(C)[C@@H]1NC(=O)[C@H](CCCCN)NC(=O)[C@@H](Cc2c[nH]c3ccccc23)NC(=O)[C@H](Cc2ccc(O)cc2)NC(=O)[C@@H](NC(=O)[C@H](N)Cc2ccccc2)CSSC[C@@H](C(=O)N[C@@H](Cc2c[nH]c3ccccc23)C(N)=O)NC1=O | . | . | . | 26% | . | .
COc1cc(/C=C2\SC(=S)N(N3CCOCC3)C2=O)cc(OC)c1OC | 2% | 2% | -3% | -7% | -2% | 13µM*
O=C(NNC1CC(=O)N(c2ccc(Br)cc2)C1=O)c1cccs1 (stereo unspecified) | . | -18% | . | 12% | 12% | 14%[12.7 µM]
Cc1ccc(-c2noc(-c3ccccc3NC(=O)C3CC(=O)N(c4cccc(C)c4)C3)n2)cc1 (stereo unspecified) | . | 0% | . | . | . | 0%[59 µM]
COc1cccc(C(=O)N2CCN(C(=O)COc3ccc4ccccc4c3)CC2)c1 | . | -5% | . | 11% | . | 13%
CCc1ccc(C2=NN(CCC(=O)NCCc3ccc(Cl)cc3)C(=O)CC2)cc1 | . | 24% | ? | . | . | -5%[59 µM]
COc1cc(/C=C2\N=C(C)OC2=O)cc(Cl)c1OC(C)=O | . | 0% | . | ? | . | 40µM*

Bioassay records from PubChem.
